The results in this text go back to ChEMBL document CHEMBL3988442, “University of Dundee, Small-Polar-MMV Screening Library” (2021).

Out of some 48,000 compounds screened, about 13,000 (27%) showed an effect of 50% or more. The list shows a part of the results.

For the experiment, the system named is Wolbachia pipientis. Kind of experiment: Anti-Wolbachia Cell-Based Screen. It is filed as functional. The arrangement: scale not given: in the data most compounds retested in dose-response had high values. To be noted: 5 µM.
As to `Cc1nc(C(=O)N2CCC(c3nccn3Cc3ccncc3)CC2)cs1`, the “Percent Effect” value is given as -0.8492%.
The same measure for `Fc1ccc(CN2CCOC(Cn3cncn3)C2)c2ncccc12` (configuration not stated): -8.547%; for `Cc1cc(O)cc(=O)n1CCCC(=O)Nc1n[nH]c2cccc(F)c12`: 106.9%.
On to `CC(C)C(=O)N1CCC(C2C(=O)Nc3ccccc32)CC1` (configuration not stated), for which the “Percent Effect” value is recorded as -15.74%.
For the molecule `Fc1ccc(NCc2ncc[nH]2)cc1Br`, the “Percent Effect” value came to -22.04%.
The same measure for `COCCN(c1cc(C)nc2nc(C(F)(F)F)nn12)C1CCCC1`: -0.8248%; for `CC(C)Nc1cc(N2CCC(n3cc(C4CCCC4)nn3)CC2)ncn1`: 92.63%; for `COc1cccc(CC(=O)NCCc2nnc3n2CCCCC3)c1`: -1.985%.
Next, `Cc1ccc(C(O)CNC(=O)c2cccnc2O)cc1` (configuration not stated): -65.97%; `Cc1ccc(C(=O)NCCn2nc(-n3cncn3)ccc2=O)c(C)c1`: 115.4%.
The same measure for `CN1CCN(c2ccc(C(=O)N3CCCC(c4ncc[nH]4)C3)cc2)CC1` (configuration not stated): -9.853%.
With `Cc1nn(C)c(C)c1NC(=O)CN1CCCC1c1noc(C(C)C)n1` (configuration not stated), the “Percent Effect” value worked out at -6.278%.
On to `Cc1nn(C2CCCCC2)c2nc(C(C)(C)CN3CCOCC3)[nH]c12`, for which the “Percent Effect” value was 104.5%.
Next, `O=C(Cc1cccs1)N1CCC(O)(CN2CCc3ccccc3C2)C1` (configuration not stated): 105.2%; `CN1CCc2nc(C3CCCN(S(=O)(=O)N4CCCC4)C3)ncc2C1` (configuration not stated): 92.03%.
The same measure for `CCOCCCNC(=O)CN(c1cc(C)cc(C)c1)S(C)(=O)=O`: 107.2%; for `CC(C)Cc1nc(OCC(=O)O)c(C#N)c2c1CCC2`: -8.981%.
The same measure for `CS(=O)(=O)N1CCC(CNc2c(Cl)cccc2C#N)CC1`: 98.55%.
As to `Cc1nn(C)cc1CN1CCCCCC1c1ccc(Cl)cc1` (configuration not stated), the “Percent Effect” value is 98.47%.
As to `Cc1cc(N2C[C@H](NC(=O)C3(C#N)CCOCC3)[C@@H](C(C)C)C2)ccn1`, the “Percent Effect” value was determined as 95.25%.
With `COC(=O)COc1nc(CC(C)C)c2c(c1C#N)CCCC2`, the “Percent Effect” value is reported as 13.1%.
The same measure for `Cc1ccoc1C(=O)NCCOc1ncc(Cl)cc1Cl`: -11.16%; for `CCOc1ccc(NC(=O)CN2CCN(c3nccn3C)CC2)cc1`: 10.39%; for `Cc1nn(C)c(N(C)C)c1CNCc1ccccc1CN(C)C`: 13.98%.
In the case of `Cc1nnc(C(C)Nc2ccc(OCCc3ccccc3)nc2)o1` (configuration not stated), the “Percent Effect” value is reported as -0.9062%.
Next, `Cc1ccc(CN2CCCC2(C(N)=O)c2cnccn2)c(C)c1` (configuration not stated): 148.6%; `Cc1nc2cc(=O)[nH]n2c(C)c1CC(=O)Nc1cnn(C(C)(C)C)c1`: -8.028%.
Consider `O=C(c1ccnnc1)N1CC[C@H](OCC2CC2)[C@@H]1Cc1ccncc1`, for which the “Percent Effect” value was 0.4029%.
The same measure for `CC(C)(NCC(=O)NCC(F)(F)F)c1ccc2c(c1)OCCO2`: 5.568%; for `CN(C)CCO[C@H]1C[C@@H](O)C12CCN(c1nccc3ccccc13)CC2`: -5.816%; for `COC(=O)CCNC(=O)C1CC(=O)N(C2CCCC2)C1` (configuration not stated): -11.01%.
Turning to `CC(C)n1cnnc1CN(C)CC1CCOC1` (configuration not stated), the “Percent Effect” value is recorded as -3.944%.
The same measure for `O=C1OCCN1CCc1nc(-c2cc3c4c(c2)CC(=O)N4CCC3)cs1`: -4.599%.
In the case of `Cn1ncc2c1C(COCC1CC1)CN(Cc1cccnc1)C2` (configuration not stated), the “Percent Effect” value is -4.691%.
Next, `O=C(c1ccnnc1)N1CC[C@H]2[C@H]1CCN2S(=O)(=O)C1CC1`: -8.086%; `CCCn1nccc1C(=O)N1CCCC(C(=O)CCc2ccccc2)C1` (configuration not stated): 3.228%; `Cc1noc(COCC(=O)N2CCCC(c3nccs3)C2)n1` (configuration not stated): -1.591%.
With `O=C(c1ccn(-c2ccccc2Cl)n1)N1CCSCC1`, the “Percent Effect” value was found to be -7.672%.
For `COCCNC(=O)c1ccnn1-c1ccc2ccccn12`, the “Percent Effect” value came out at -19.09%.
`Cc1cncc(C(=O)N2CCC3(CC2)C(=O)Nc2ccccc23)c1`: the “Percent Effect” value is -7.764%.
The same measure for `Cc1ncncc1C(=O)Nc1cnn(CC(=O)NC2CCCC2)c1`: 0.1635%; for `CCc1nc(-c2cncnc2C2CCCNC2)no1.Cl` (configuration not stated): 115.3%.
The same measure for `Cn1cc(CN2CCO[C@H]3CN(Cc4ccsc4)C[C@H]32)cn1`: -4.934%; for `Cc1cc(CN2CCc3nc(-c4ccncc4)nc(O)c3CC2)c(C)s1`: 125%.
Turning to `CC(C)(C)C(=O)N1CCCC1c1nccnc1Cl` (configuration not stated), the “Percent Effect” value is reported as 155.8%.
Regarding `Cc1nn(C)c(N2CCOCC2)c1CNCC1CCCN1C` (configuration not stated), the “Percent Effect” value was -4.188%.
Take `CCN(c1ccc(C(=O)NCc2cc[nH]n2)cc1)C(C)C`: the “Percent Effect” value is -0.1162%.
Next, `O=C(NC1CCCC1)c1nc2c(o1)CN(C(=O)CO)C2`: -3.342%; `CN(C)Cc1ccccc1CN(C)C(=O)c1ccoc1`: 83.07%; `Cc1nc(CNC(=O)Nc2ccc3c(ccn3CCN(C)C)c2)no1`: -28.14%.
The same measure for `CN(C)C(C(=O)N1CCSCC1)c1ccccc1F` (configuration not stated): 0.1762%.
For the molecule `COc1ccc(NCc2c[nH]nc2-c2cccnc2)cc1`, the “Percent Effect” value is on record as -7.559%.
As to `CCCC(=O)NCCc1nc2cc(-c3ccc(OC)cc3)ncn2n1`, the “Percent Effect” value is 102.6%.
The same measure for `CN(C)C(=O)C1(CCCc2ccncc2)CCCN1` (configuration not stated): -8.359%.
Take `O=C(CCc1ccccc1)N1C[C@@H]2CN(Cc3ccoc3)CCO[C@@H]2C1.O=C(O)C(F)(F)F`: the “Percent Effect” value is 22.25%.
Next, `CC(C(=O)N1CCn2cncc2C1)N1CCCC1` (configuration not stated): 4.282%.
Next, `Cc1nc(C2(O)CCCNCC2)sc1CCOc1ccc(Cl)cc1.Cl` (configuration not stated): -4.713%.
The same measure for `O=C(Cn1cnnn1)Nc1ccc(F)cc1OCC1CC1`: 11.02%.
With `CC(C)CN1C[C@@H]2C(=O)NC3(CCN(C(=O)c4cccnc4)CC3)[C@@H]2C1`, the “Percent Effect” value is listed as 1.9%.
Next, `COc1cc(CN2CCCC2)ccc1Oc1ncccc1C(F)(F)F`: 26.33%.
Next, `O=C(NCCc1nnc2n1CCCCC2)N1CCC2(CCCC2)CC1`: -8.228%; `O=C(c1ccncc1)N1CCCC1c1nc(O)cc(-c2ccccn2)n1` (configuration not stated): 134.3%.
Next, `CC1CCN(S(=O)(=O)NCCCn2cncn2)CC1`: 4.517%.
Take `c1cn(Cc2nnc(C3CCN(c4nccs4)CC3)n2C2CC2)cn1`: the “Percent Effect” value is listed as 0.8881%.
Next, `Cn1cc(N2CCC(Nc3ccc4nccnc4n3)C2=O)cn1` (configuration not stated): -8.237%; `O=C([C@H](O)c1ccccc1)N1CCN(c2cccc(Cl)c2)C(=O)C1`: -7.931%.
With `COC(=O)CCC(=O)N1CCC2(CN(Cc3cccc(Cl)c3)C2)C1`, the “Percent Effect” value amounted to 11.86%.
Next, `COc1ccc(-c2ccccc2CN)c(OC)c1`: -11.71%.
Take `Cc1cc(N2CCCC2c2nnc3n2CCCCC3)nc(C)n1` (configuration not stated): the “Percent Effect” value turned out to be 112.6%.
The same measure for `COCC(C)(CCO)NC(=O)Nc1cccc(Br)c1C` (configuration not stated): 7.029%.
Next, `CCn1cc(NC(=O)C2CCN(CC(=O)NCC(C)C)CC2)cn1`: 118.6%; `CC(C)(C)c1n[nH]c(C2CN(CCNC3CCCCC3)CCO2)n1` (configuration not stated): -7.813%.
Consider `Cc1nn(C2CCCC2)c2nc(C(C)(C)CN3CCN(C)CC3)[nH]c12`, for which the “Percent Effect” value was determined as 98.14%.
On to `Cc1cc(C(=O)N2CCC3(CC2)C(=O)NCCN3CC(C)C)c(C)o1`, for which the “Percent Effect” value was 4.806%.
Next, `Cc1cccc(C(C(=O)NCCCc2ccncc2)N(C)C)c1` (configuration not stated): -9.46%; `CCCNCc1cn(C)nc1-c1cccnc1.Cl`: 13.76%.
The same measure for `Cc1nc(C)n(CC2CN(Cc3cccnc3)Cc3nccn3C2)n1.O=C(O)C(F)(F)F.O=C(O)C(F)(F)F` (configuration not stated): 6.866%; for `CN1CCCN(c2cnn(Cc3ccncc3)c(=O)c2)CC1`: -30.12%; for `CC(C)N1CCn2c(nc3cc(C(N)=O)ccc32)C1`: 42.97%.
Regarding `COc1ccc(C2(NCc3c(C)nc4c(C)cccn34)CCCC2)cc1.O=C(O)CC(O)(CC(=O)O)C(=O)O`, the “Percent Effect” value was found to be 147.1%.
With `Cc1cc(C)n(-c2cccc(NC(=O)N3CCC[C@@H]3CO)c2)n1`, the “Percent Effect” value was -12.47%.
For `Cc1nc(C2CCCN2C(=O)CCCOc2cccc(F)c2)no1` (configuration not stated), the “Percent Effect” value is -14%.
As to `Cc1cc(C)cc(C2(C(=O)NCC3CCN(CC(F)(F)F)C3)CC2)c1` (configuration not stated), the “Percent Effect” value is recorded as 144.8%.
On to `N#Cc1ccc(Cl)cc1NCC1CCOC1` (configuration not stated), for which the “Percent Effect” value stood at 108.5%.
In the case of `Cc1cc(NC(=O)NCC(c2ccc(C)o2)N2CCOCC2)n(C)n1` (configuration not stated), the “Percent Effect” value was 126.3%.
For the molecule `Cc1ccc(S(=O)(=O)N(C)c2ccsc2C(=O)NCC(C)C)cc1`, the “Percent Effect” value was 110.5%.
Turning to `Cc1ccc(CN(Cc2[nH]cnc2C)C2CC(C)(C)NC(C)(C)C2)o1.O=C(O)CC(O)(CC(=O)O)C(=O)O`, the “Percent Effect” value is listed as 115.3%.
Consider `CCc1nnsc1C(=O)NCCC1CCCN(C(C)C)C1` (configuration not stated), for which the “Percent Effect” value is recorded as 8.592%.
The same measure for `COCCN(CCOC)c1ncccc1Cl`: 3.894%.
The same measure for `CS(=O)(=O)Cc1cccc(CNS(=O)(=O)c2ccc(F)c(F)c2)c1`: -9.477%; for `CS(=O)(=O)c1ccccc1NC(=O)N[C@@H]1c2ccccc2C[C@@H]1O`: 6.839%; for `CC(C)C(C)(C#N)NC(=O)Cn1cc(Cl)cn1` (configuration not stated): -4.371%.
`O=C(Cc1cnccn1)N1CCC(c2nccn2CC2CC2)CC1`: the “Percent Effect” value is on record as -28.72%.
In the case of `CCCn1c(SCC(N)=O)nnc1-c1csc2c1CCCC2`, the “Percent Effect” value is 99.65%.
Next, `CC(C)(C(=O)N1CCC(CS(N)(=O)=O)CC1)c1ccccc1F`: -25.38%; `COC(=O)c1ccc(S(=O)(=O)N2CCC(Oc3cccnn3)CC2)cc1`: -19.83%; `Cc1ncnc2c1CCN(C(=O)N(C)C)CC2`: 95.78%.
Next, `Cc1nnc(CN(Cc2cccc(Cl)c2)C(C)C)o1`: -3.327%; `COc1cc(F)c(CN2CCN(CC(C)C)C(=O)C2C)cc1OC` (configuration not stated): 4.949%.
Next, `Cc1cc(C)n(CC2CN(c3ccc(C#N)cn3)CCO2)n1` (configuration not stated): 119.8%; `Cn1nc(C(=O)N2CCCCC2c2nc3cc(F)ccc3[nH]2)ccc1=O` (configuration not stated): 6.226%; `Cc1ccccc1CN1CCC(CNC(=O)Cn2cncn2)CC1`: 9.92%.
Consider `CCN1CCCC12CCN(C(=O)c1ccsc1)CC2.O=C(O)C(F)(F)F`, for which the “Percent Effect” value was determined as -19.39%.
As to `COC(=O)[C@@H]1Cc2ncn(C(C)C)c2CN1S(=O)(=O)Cc1ccccc1`, the “Percent Effect” value came out at 1.678%.
As for `CSCc1ccc(N2CCC(C(O)CC(C)C)CC2)nc1` (configuration not stated), the “Percent Effect” value amounted to -3.23%.
Next, `Cc1ccc(NC2CCN(C(=O)Cc3cccs3)CC2)nn1`: 103.9%.
The same measure for `c1cc(CN2CCCCC2)cc(NCc2cc[nH]n2)c1`: 0.9619%.
